Where “and” joins values, the source holds several entries; their conditions need not be identical. Identical values can stand only once. Out of some 360,000 compounds screened, about 1,300 (0.36%) were called active. The list comes from a sample in which actives are over-represented; it also holds similar structures and randomly drawn compounds. A number with no mark means an inactive call.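 Rule for the calls: active = corrected activity change at or below -50% at 5 µM; inactive = the rest.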
assay: cytotoxicity in KKLEB CF airway cells, primary screen, cytotoxicity control for CF NF-kB inhibitor project, cell-based, uHTS, fluorescence assay plates (AID 602141); conditions: KKLEB CF airway cells viability, ATPlite luminescence, overnight; at 5 µM; active compounds read low; cells stimulated with P. aeruginosa culture filtrate

Compared with `CCCN(CCC)C(=S)Nc1cc(C(=O)OC)ccc1C(=O)OC`, `COC(=O)c1ccccc1NC(=O)c1cncc(Br)c1` is higher in activity change (cytotoxicity): -5.9% for the first, 16% for the second.

First: CC(=O)Nc1ccc(S(=O)(=O)N2CCn3cccc3C2C)cc1 (stereo not given)
Second: CN(C(=O)Nc1ccc(Cl)cc1)n1cnc2ccccc2c1=O
The activity change (cytotoxicity) of the first is lower: -3.5% for the first, 6.1% for the second.

Going from `CCCCN=C1C([N+](=O)[O-])=CC=C2C1=NC1(CCCCC1)N2O` to `CCCCC(=O)Nc1c2c(nn1-c1ccc([N+](=O)[O-])cc1)CS(=O)(=O)C2`, the activity change (cytotoxicity) falls from -4.3% to -15.2%.

Compared with `CC(C)C[C@H]1CN=C(Nc2ccccc2)N1CC1CCCCC1`, `CC(C)CCn1c(=O)c2c(nc3n2CCCN3Cc2ccccc2)n(C)c1=O` is lower in activity change (cytotoxicity): 3.3% for the first, -20.8% for the second.

Compared with `Clc1ccc(COn2c(-c3ccc(Cl)cc3Cl)nc3ncccc32)cc1`, `O=C(Nc1nnc(Cc2ccc(Cl)cc2)s1)c1cccnc1` is lower in activity change (cytotoxicity): 1.3% for the first, -6% for the second.

First: Fc1ccc(-c2ccc(CNCc3ccccn3)o2)cc1Cl
Second: CCOc1ccc(C(=O)NC(C(=O)NCc2ccccn2)C(C)C)cc1 (stereo not given)
The activity change (cytotoxicity) of the first is higher: 5.4% for the first, -1.5% for the second.

Compared with `O=C(CCN1C(=O)[C@@H]2Cc3ccccc3CN2C1=O)NCc1ccccc1`, `CN(Cc1ccccc1)S(=O)(=O)c1nnc(NC(=O)c2ccccc2F)s1` is lower in activity change (cytotoxicity): -2.4% for the first, -8.6% for the second.

Compared with `Cc1cc(C)cc(-c2nnc(SCC(=O)NC3CC3)o2)c1`, `C[C@@H]1CN([C@H](C)CO)C(=O)c2cc(NC(=O)NC3CCCCC3)ccc2O[C@H]1CN(C)S(C)(=O)=O` is lower in activity change (cytotoxicity): 8.4% for the first, 2.2% for the second.

Compared with `c1csc(CN2CCN(Cc3cccs3)C2c2cccs2)c1`, `O=C(Nc1cccc(Cl)c1)Nc1ccccc1NS(=O)(=O)c1cccs1` is higher in activity change (cytotoxicity): 0% for the first, 13.5% for the second.

First: O=C(NCCSc1ncc(-c2ccccc2)[nH]1)c1ccco1
Second: O=C(NCC1CCCO1)c1cc2c([nH]c3ccccc32)c(-c2ccc(F)cc2)n1 (stereo not given)
The activity change (cytotoxicity) of the first is higher: 0.1% for the first, -5.3% for the second.

First: Cc1ccc(-c2cc(N)on2)cc1
Second: Cc1ccc2nc(-c3ccc(Br)cc3)cn2c1
The activity change (cytotoxicity) of the first is higher: -5.6% for the first, -30% for the second.

First: CCn1c(SCC(=O)Nc2ccc(Br)cc2)nc2sc3c(c2c1=O)CCN(C)C3
Second: COc1cc(NS(=O)(=O)c2ccc(NC(=S)NC(=O)c3ccc(Br)cc3)cc2)ncn1
The activity change (cytotoxicity) of the first is higher: 9.6% for the first, 1% for the second.

First: COC(=O)c1cc(NC(=O)c2nn(C)c(=O)c3ccccc23)cc(C(=O)OC)c1
Second: O=C(Nc1cccc(C(=O)NC2CC2)c1)c1ccc(F)c(S(=O)(=O)N2CCOCC2)c1
The activity change (cytotoxicity) of the first is lower: -11.1% for the first, -2.3% for the second.

Going from `Cc1cccc(CS(=O)(=O)c2ncc(Cl)c(C(=O)Nc3ccc(F)cc3)n2)c1` to `O=C(Nc1nnc(-c2ccc(F)cc2)s1)c1c(F)cccc1Cl`, the activity change (cytotoxicity) rises from -15.9% to 7.4%.

First: COCCNC(=O)C1(C)CCCN(Cc2cccc(F)c2)C1 (stereo not given)
Second: CCNC(=O)C1(C)CCCN(C(=O)c2ccc3ccccc3n2)C1 (stereo not given)
The activity change (cytotoxicity) of the first is higher: 6.2% for the first, -5.1% for the second.

Compared with `CCOC(=O)NC(=O)C(=CNc1cccc(OC)c1)C(=O)NC(=O)OCC`, `COc1ccc(C(CC(=O)Nc2ccc(C)cc2)NC(=O)C(F)(F)F)cc1` (stereo not given) is lower in activity change (cytotoxicity): 17.8% for the first, 6.9% for the second.

First: CC(C)Nc1nc(NCCOc2ccccc2Cl)c2sccc2n1
Second: CC(C)(C)c1nc2ccccc2c(=O)n1N1C(=O)c2ccccc2C1=O
The activity change (cytotoxicity) of the first is higher: -5.6% for the first, -12.6% for the second.

Compared with `O=[N+]([O-])/C=C1\CCCCCN1`, `O=C1CCCN1C(=O)COc1ccc([N+](=O)[O-])cc1` is lower in activity change (cytotoxicity): -1.7% for the first, -6.8% for the second.

Going from `CCCn1nnnc1NCc1ccc(OC)cc1` to `COc1ccc(CNc2nnnn2C)cc1`, the activity change (cytotoxicity) rises from 5.9% to 6.7%.

First: C[C@H]1CN([C@@H](C)CO)C(=O)CCCn2cc(nn2)CO[C@@H]1CN(C)S(=O)(=O)c1cccc(C#N)c1
Second: CC1=CCC2C(=O)N(c3cccc(C(=O)NC(C)c4ccccc4)c3)C(=O)C2C1 (stereo not given)
The activity change (cytotoxicity) of the first is higher: 4.9% for the first, -1.1% for the second.

Compared with `COc1cc(C(=O)N(C)Cc2cccc(OC)c2OC)ccc1OCC(=O)Nc1cccc(C(F)(F)F)c1`, `COc1ccc(NC(=O)Cn2c(-c3ccc(OC)cc3)cn(-c3ccc(C)cc3)c2=O)cc1` is higher in activity change (cytotoxicity): 7.7% for the first, 12.5% for the second.

Compared with `Cc1cccc(C(=O)O)c1[N+](=O)[O-]`, `CS/C(=C\[N+](=O)[O-])Nc1ccc(C)cc1` is lower in activity change (cytotoxicity): 14% for the first, -4.4% for the second.

First: Cn1ccnc1-c1nnn(-c2ccc(F)cc2)n1
Second: Cc1cccc(C)c1NC1=NC(=S)N(c2ccc(N(C)C)cc2)C1(C)C
The activity change (cytotoxicity) of the first is lower: -12.5% for the first, -3.7% for the second.

Compared with `CO[C@@H]1[C@@H](OC(N)=O)[C@@H](O)C(Oc2ccc3c(O)c(NC(=O)c4ccc(O)c(CC=C(C)C)c4)c(=O)oc3c2C)OC1(C)C` (stereo not given in full), `O=S(=O)(Nc1ccccc1N1CCOCC1)c1ccc(Cl)s1` is lower in activity change (cytotoxicity): 44.1% for the first, 1.7% for the second.

With `COC(=O)c1ccc(C(=O)Nc2cc(Cl)ccc2Cl)cc1NC(=O)c1ccccc1C` the activity change (cytotoxicity) was -62.7% (active).
In the case of `Clc1ccc(-c2cc(-c3ccccn3)on2)c(Cl)c1`, the activity change (cytotoxicity) is reported as -62.1% (active).
In the case of `Cc1ccc(-c2cn3cc(C)ccc3n2)cc1`, the activity change (cytotoxicity) is reported as -61.7% (active).
In the case of `CSc1nnc(NC(=O)c2nc(S(=O)(=O)Cc3ccc(C)cc3)ncc2Cl)s1`, the activity change (cytotoxicity) is reported as -74.7% (active).
In the case of `Cc1ccc(CS(=O)(=O)c2ncc(Cl)c(C(=O)Nc3nnc(C)s3)n2)cc1`, the activity change (cytotoxicity) is reported as -93.7% (active).
In the case of `CN(c1ccc2nc3ccccc3c(=O)n2n1)C1CCCCC1`, the activity change (cytotoxicity) is reported as -54.1% (active).
With `COc1ccc(CNc2c(CO)cnc3c2cnn3C)cc1` the activity change (cytotoxicity) was -62.1% (active).
In the case of `COc1cc(NC(=O)c2[nH]cnc2C(N)=O)cc(C(=O)Nc2cccc(C(F)(F)F)c2)c1`, the activity change (cytotoxicity) is reported as -61.7% (active).
For `COc1cc(NC(=O)c2cncc(-c3ccc(C#N)cc3)c2)cc(C(=O)Nc2cccc(C(F)(F)F)c2)c1`, the activity change (cytotoxicity) was 7.5% and 5.1%.
In the case of `O=C1/C(=C\c2ccc([N+](=O)[O-])cc2)CS(=O)(=O)C/C1=C/c1ccc([N+](=O)[O-])cc1`, the activity change (cytotoxicity) is reported as -101% (active).
For `COc1cc(NC(=O)c2ccccc2NS(=O)(=O)c2ccc(Cl)s2)cc(OC)c1`, the activity change (cytotoxicity) was -57.2% (active).
For `COc1ccc(CC(=O)Nc2ccc(-c3nnc(-c4ccc(C)cc4)o3)cc2)cc1`, the activity change (cytotoxicity) was -56.3% (active).
